Compound activity (PubChem)
USP30 block: inhibitors of human USP30 deubiquitinase; inhibition, % at 25 µM; purified USP30, Ub-rhodamine cleavage fluorescence; actives 5.3% (n = 47,000); Ubiquitin carboxyl-terminal hydrolase 30 (Homo sapiens), Q70CQ3
USP28 inh: inhibitors of human USP28 deubiquitinase | purified USP28, Ub-rhodamine cleavage fluorescence, 30 min | inhibition, % at 25 µM | AID 1645857, 2021 | actives 3% (n = 47,000)
USP17 inh: inhibitors of human USP17 deubiquitinase. inhibition, % at 50 µM. actives 6.5% (n = 47,000). purified USP17, Ub-rhodamine cleavage fluorescence, 3 h. AID 1645855, 2021
Target sequence (A8MUK1 whole entry, looked up): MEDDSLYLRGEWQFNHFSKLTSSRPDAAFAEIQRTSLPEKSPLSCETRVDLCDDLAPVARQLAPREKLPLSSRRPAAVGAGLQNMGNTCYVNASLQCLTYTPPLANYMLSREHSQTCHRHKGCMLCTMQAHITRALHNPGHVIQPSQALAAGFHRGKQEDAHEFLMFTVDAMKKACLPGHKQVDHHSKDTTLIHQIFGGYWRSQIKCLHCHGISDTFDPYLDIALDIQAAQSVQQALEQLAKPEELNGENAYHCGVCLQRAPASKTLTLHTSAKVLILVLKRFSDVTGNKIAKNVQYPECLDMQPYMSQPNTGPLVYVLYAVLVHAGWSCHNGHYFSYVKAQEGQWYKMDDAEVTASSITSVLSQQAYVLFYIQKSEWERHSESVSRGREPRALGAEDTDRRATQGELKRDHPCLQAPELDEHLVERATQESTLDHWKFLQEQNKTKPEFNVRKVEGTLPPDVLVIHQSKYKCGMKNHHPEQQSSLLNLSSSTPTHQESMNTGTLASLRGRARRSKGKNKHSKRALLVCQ
* marks the source's active call; other numbers are inactive results. A selection: hits, their analogues and other compounds. The true share with any hit is near 11%. No stated cut-off is given here; in the data, active means inhibition above about 30%; inactive means the rest.

Screening O=C(Cc1ccccc1)N1CCN(c2nc3c(F)cc(F)cc3s2)CC1 returned USP30 block 8, USP28 inh 6 and USP17 inh -12.
O=c1c(-c2ccc(O)c(O)c2)coc2cc(O)ccc12 was read as USP30 block -70, USP28 inh 3 and USP17 inh -43.
CC(C)(C)OC(=O)N1CCCC2(CNc3ccccc3C2)C1 (stereo not drawn) was read as USP30 block 23, USP28 inh 6 and USP17 inh 15.
Screening CN(C(=O)c1ccccn1)C(C)(C)C(=O)NC(c1ccccc1)c1ccccc1 returned USP30 block -9, USP28 inh -4 and USP17 inh -22.
`COc1ccc(Nc2nc(N3CCCC3)nc3c2cnn3C)cc1` gave USP30 block 39*, USP28 inh 2 and USP17 inh 49*.
Screening COc1ccc(-c2noc(CN3CCN(C(=O)c4cccc(Cl)c4Cl)CC3)n2)cc1 returned USP30 block 11, USP28 inh 0 and USP17 inh 1.
`COc1ccccc1OCC(=O)NCc1cc(-c2ccc(F)cc2)on1` gave USP30 block -22, USP28 inh 0 and USP17 inh -6.
CN1C(=O)N[C@@H](c2ccc(C(=O)O)cc2)[C@@H]2CCCO[C@@H]21 was read as USP30 block -5, USP28 inh 0 and USP17 inh 4.
For O=C(Nc1ccc2c(c1)OCCCO2)c1cc(S(=O)(=O)N2CCCCC2)ccc1N1CCCC1 the results were USP30 block 78*, USP28 inh 30 and USP17 inh 68*.
Screening O=C(Nc1cc(F)ccc1F)c1cc(-c2cccnc2)n[nH]1 returned USP17 inh 57*.
`Cc1ccc(C(=O)N2CCCC3(CNC(=O)c4ccccc4O3)C2)cn1` (stereo not drawn) gave USP30 block -10, USP28 inh -4 and USP17 inh 3.
For Cc1ccc(NC(=O)c2sc(=S)n(CCc3ccccc3)c2N)cc1 the results were USP30 block 44*, USP28 inh 21 and USP17 inh 76*.
Cc1nc2ccc(NC(=O)/C=C/c3cn(-c4ccccc4)nc3-c3cccnc3)cc2s1 was read as USP30 block 11, USP28 inh 5 and USP17 inh -10.
Cc1ccccc1NC(=O)C1CCN(S(=O)(=O)c2ccc3c(c2)OCCCO3)CC1 was read as USP30 block 74*, USP28 inh 14 and USP17 inh 69*.
For Nc1c(-c2ccccc2)c(COc2ccccc2)nn1-c1nc2ccccc2s1 the results were USP30 block 7, USP28 inh -9 and USP17 inh 13.
Screening CC1(C)CC(=O)C2=C(C1)Nc1ccccc1N(Cc1ccccc1)C2c1ccccc1Cl (stereo not drawn) returned USP30 block 1, USP28 inh -4 and USP17 inh 28.
`O=c1[nH]c(C2CCN(S(=O)(=O)c3ccc(S(=O)(=O)NC4CC4)cc3)CC2)nc2c1nnn2Cc1cccc(Cl)c1` gave USP30 block 42*, USP28 inh 38* and USP17 inh 25.
Screening Cc1cccc(NC(=O)CC2C(=O)Nc3nc(-c4ccccc4)nn32)c1 (stereo not drawn) returned USP30 block 31*, USP28 inh 14 and USP17 inh 16.
`CC1=NS(=O)(=O)N(C)C=C1c1nc(-c2cccc(F)c2)no1` gave USP30 block inactive and USP28 inh -222.
`O=C(NCCCN1CCCC1)c1cccc(Cl)c1` gave USP30 block -10, USP28 inh -8 and USP17 inh -11.
C[C@@H]1OC2=C(C(=O)c3cccc(O)c3C2=O)[C@H](O)[C@@H]1O was read as USP30 block 6, USP28 inh 71* and USP17 inh 80*.
Screening COCCCNC(=O)c1ccc(Cn2c(=O)c3ccccc3n(CC(=O)NC3CCCCC3)c2=O)cc1 returned USP30 block 46*, USP28 inh 20 and USP17 inh 62*.
Screening COc1cccc(CNc2ccc(C)cn2)c1O returned USP30 block 0, USP28 inh 11 and USP17 inh 0.
COc1ccc(-c2noc(CC(=O)Nc3cccc(OC)c3)n2)cc1 was read as USP30 block -18, USP28 inh 0 and USP17 inh 25.
Screening CC(C)N(c1ccccc1)c1ccc(NC(=O)c2ccc(S(=O)(=O)N3CCOCC3)cc2)cc1 returned USP30 block 7, USP28 inh -5 and USP17 inh -3.
Screening O=C(CSc1ccc(N2CCC(C(=O)NC3CC3)CC2)nn1)Nc1cccc(Cl)c1 returned USP30 block -91, USP28 inh -18 and USP17 inh 38*.
`COc1ccc(CSc2nc3ccncc3n2CC(=O)Nc2ccc(C)cc2C)cc1` gave USP30 block 84*, USP28 inh 70* and USP17 inh 72*.
For COc1ccc(N2CCn3c(SCC(=O)Nc4cccc(F)c4)nnc32)cc1 the results were USP30 block 34*, USP28 inh 9 and USP17 inh 37*.
`Cc1nc(SCC(=O)c2ccc(F)cc2)c2oc3ccccc3c2n1` gave USP30 block 5, USP28 inh -12 and USP17 inh 8.
`COc1ccc(C(=O)N2CCN3Cc4ccccc4N(C)CC3C2)cc1` (stereo not drawn) gave USP30 block inactive, USP28 inh -244 and USP17 inh -140.
For COc1ccc(-n2nnc(S(=O)(=O)c3ccc(C)cc3)c2C)cc1 the results were USP30 block 15, USP28 inh 17 and USP17 inh 9.
For CCn1c(CNC(=O)C2CCC2)nc2c1CN(C(=O)c1cccc(Cl)c1)CC2 the results were USP30 block 7, USP28 inh 2 and USP17 inh 9.
For Cc1nc(N2CCCCC2)c2oc3ccc(Cl)cc3c2n1 the results were USP30 block -59, USP28 inh -5 and USP17 inh 0.
For COc1cc(OC)cc(N(C(=O)CCCC(=O)Nc2ccccn2)C(C(=O)NC2CCCCC2)c2ccc(C)cc2)c1 (stereo not drawn) the results were USP30 block 10, USP28 inh 0 and USP17 inh 6.
O=C1c2ccccc2-c2nnc(-c3ccncc3)cc21 was read as USP30 block 34*, USP28 inh 13 and USP17 inh 47*.
For CCOC(=O)c1cc2c(ccn2C)n1Cc1ccccc1C#N the results were USP30 block -322, USP28 inh -63 and USP17 inh -23.
Screening CC1(C)Cc2c(sc3nc(SCCOc4ccccc4)nc(N)c23)CO1 returned USP30 block 16, USP28 inh 9 and USP17 inh 16.
Screening Cc1ccccc1Cn1cc(S(=O)(=O)N2CCCC2)ccc1=O returned USP30 block -3, USP28 inh -14 and USP17 inh -7.
For O=C(Nc1ccc2c(c1)oc1ccccc12)c1ccc(S(=O)(=O)N2CCOCC2)cc1 the results were USP30 block 6, USP28 inh 3 and USP17 inh -2.
